# Bioassay records: PubChem BioAssay, several laboratories
# Shown are actives, neighbours in structure and some others; about 2.9% of the full set was active somewhere.
# EBV LMP1 NFkB: inhibitors of Epstein-Barr LMP1-induced NF-kappaB reporter; inhibition, % at 12.5 µM; LMP1-induced NF-kappaB luciferase reporter cells, luminescence; hit rate 0.69% among 350,000; in the data active means inhibition above about 41%;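 further: 0% = neutral control wells and 100% = reference inhibitor control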
# Shn3 3UTR inh: inhibitors of Schnurri-3 3'UTR reporter in osteoblasts; Clone20 osteoblast Shn3 3'UTR firefly luciferase, 24 h; inhibition, % at 12.5 µM; hit rate 0.52% among 360,000;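 active means mean inhibition of at least 75% with every replicate also reaching 75%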;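 further: 0% = median of neutral control wells and 100% = pilot-screen positive control compound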
# HIF-2a inh: HIF-2a inhibition; AID 624352; inhibition, % at 18.8 µM; 786-0 RCC cells HIF-2a reporter, luciferase luminescence, overnight; hit rate 0.72% among 360,000;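 active means inhibition of the luminescence signal of 40% or more relative to plate controls, in a single-dose primary screen at 18.75 µM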
# Peg3 prom inh: inhibitors of Peg3 promoter; hit rate 1.7% among 360,000; HeLa PEG-Prom luciferase reporter, luminescence, overnight; inhibition, % at 20 µM; AID 588405;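 active means inhibition of at least 50% at 20 µM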
# KKLEB cytotox: reduces viability of KKLEB cystic fibrosis airway cells; activity change (cytotoxicity), % at 5 µM; KKLEB CF airway cells viability, ATPlite luminescence, overnight; hits give low values; cells stimulated with P. aeruginosa culture filtrate; hit rate 0.36% among 360,000;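 active means corrected activity change at or below -50% at 5 µM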
# CF NFkB block: blocks PAF-induced NF-kB reporter in cystic fibrosis cells. KKLEB NF-kB-GFP reporter, GFP fluorescence overnight. hit rate 0.86% among 360,000. inhibition, % at 5 µM. AID 588850;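 active means at least 50% inhibition at 5 µM, scaled per plate between neutral and stimulator controls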;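 further: PAF is a Pseudomonas aeruginosa culture filtrate used as stimulus; plate controls were PAF-stimulated DMSO wells for no effect and unstimulated DMSO wells for full effect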
# Active calls of the source: *; . = no result given.
SMILES,EBV LMP1 NFkB,Shn3 3UTR inh,HIF-2a inh,Peg3 prom inh,KKLEB cytotox,CF NFkB block
C=CC[C@H](CC(=O)N[C@H](CO)Cc1ccccc1)C(=O)N[C@@H](COC(=O)[C@@H](CC=C)CC(=O)OC(C)(C)C)Cc1c[nH]c2ccccc12,6.5,8.4,7.2,62.6*,9.3,2.5
Nc1nc(N)nc(-c2cc(Cl)ccc2Cl)n1,83.6*,0.7,-1.6,0.9,1.9,12.7
COc1ccccc1N1CCN(C(=O)CSc2ccccc2)CC1,-20.4,-23.8,-153.3,-138.1,7.7,2.9
Cn1cnnc1SCC(=O)OCN1C(=O)c2ccccc2C1=O,-3.4,6.3,13.7,2.6,0.4,9.2
COc1ccccc1N/C=C/c1onc(C)c1[N+](=O)[O-],-9.1,5.9,-70.7,0.3,14.3,-40.0
COc1cccc(CN2CCN(S(=O)(=O)c3ccc(Cl)s3)CC2)c1,-4.8,-4.5,13.1,15.6,-1.4,-4.4
COCCn1c(SCc2ccc(C(=O)OC)o2)nnc1-c1c[nH]c2ccccc12,47.1*,-7.4,-4.2,9.8,15.5,-7.1
COc1ccc(OC)c2cc3ccccc3cc12,-14.2,11.7,-28.9,54.9*,-3.0,-52.6
COc1ccc(C2NCCc3c2[nH]c2ccccc32)cc1CSc1nc2ccccc2s1 (centres undefined),-17.5,6.2,-18.4,92.4*,-23.3,16.1
Cc1cc(NC(=O)c2csc([C@@H]3O[C@H](CO)[C@H](O)[C@H](O)[C@H]3O)n2)n(C)n1,.,-14.6,5.0,-5.5,5.3,-12.6
Cc1cc(NC(=O)c2ccc3c(c2)OCO3)no1,-1.4,-53.9,-175.6,-136.8,-11.8,9.1
CCN(CC)CCNC(=O)CCc1c(C)nc2c(c(C)nn2-c2ccc(C)cc2)c1C,-20.1,-62.6,27.7,73.2*,-11.1,17.4
O=C(Cn1cc(C(=O)c2ccco2)c2ccccc21)Nc1ccccc1F,15.1,89.0*,10.8,16.1,-8.5,-15.7
C[C@]12c3[nH]c4ccc(Cl)cc4c3CCN1C(=O)[C@@H](CC(=O)NCC13CC4CC(CC(C4)C1)C3)C[C@@H]2C(=O)N1CCOCC1,-2.5,54.6,-47.2,26.8,-0.3,20.1
COc1ccc(Cl)cc1N1CCN(CCNC(=O)Nc2ccccc2C)CC1,4.9,8.5,28.8,50.6*,-13.2,-1.8
O=C(O)c1cccc(N2C(=O)/C(=C/c3ccc([N+](=O)[O-])cc3)C=C2c2ccccc2)c1,-9.3,-1.8,56.6*,53.2*,4.2,4.0
Cc1ccccc1/C=N/NC(=O)c1ccc(-n2cnnn2)cc1,2.3,-25.7,0.9,2.2,3.0,-2.7
C=CCC[C@H](Cc1ccc(F)cc1)C(=O)OC[C@H](Cc1c[nH]c2ccccc12)NC(=O)[C@@H](CC=C)CC(=O)N[C@H](CO)Cc1ccccc1,4.3,91.5*,-0.1,22.1,7.8,-8.2
CC[C@H](C)Cc1cn([C@@H](CCCCN)C(=O)NCCCCCCCCCCC(=O)N2CCNCC2)nn1,-3.6,10.1,-6.9,-4.5,5.8,-5.7
O=c1[nH]c2cc(Cl)c(Cl)cc2o1,-1.3,11.8,5.1,6.5,3.7,8.2
COc1ccc(OC)c2[nH]c(=O)c(CCNC(=O)c3ccc(S(=O)(=O)N4CCCCC4)cc3)cc12,4.8,-11.9,29.0,26.0,-2.9,0.5
C=CCn1c(SCc2csc(C)n2)nc2sc3c(c2c1=O)CCCC3,44.1*,42.9,21.7,21.3,-14.4,12.8
COc1ccc(C(CCNCc2ccc(OC(C)C)cc2)c2ccccc2OC)cc1 (centres undefined),-9.7,89.4*,11.5,101.9*,-26.4,6.9
CCOC(=O)[C@@H]1[C@H]2COc3cc(OC)ccc3[C@@H]2N2C(=O)N(c3ccc(Cl)cc3)C(=O)[C@]12C,2.0,-0.4,10.4,-6.0,-10.4,3.7
CCOC(=O)CCSc1cc(C)c2ccccc2n1,4.0,-14.1,3.2,-20.2,11.7,-1.8
SMILES,EBV LMP1 NFkB,Shn3 3UTR inh,HIF-2a inh,Peg3 prom inh,KKLEB cytotox,CF NFkB block
Cc1nc(SCC(=O)NCc2ccco2)c2c(C)c(C)sc2n1,1.6,-0.5,5.4,8.2,-1.6,-2.9
CCCOc1ccccc1N/C(=N/c1nc(C)cc(C)n1)NC(=O)COc1ccc(OC)cc1,23.7,91.3*,10.2,29.6,-20.6,13.1
O=C1NC(=S)SC1=Cc1ccccc1Cl,-2.5,1.2,-140.8,-79.2,-0.9,43.7
CN(C)CC1CCC/C(=C\c2ccc(OC(=O)/C=C/c3ccc(Cl)c(Cl)c3)cc2)C1=O (centres undefined),-1.4,6.9,8.1,94.6*,12.7,-26.3
CCOC(=O)c1sc(NC(=O)CNCc2ccccn2)c(C(=O)OCC)c1C,44.2*,47.7,11.1,24.3,-8.0,-9.3
Nc1nc(N)c2cc(Sc3ccc4ccccc4c3)ccc2n1,.,84.6,14.4,106.6*,-16.4,34.8
Fc1cccc(-c2nnn3c2nc(Cl)c2ccccc23)c1,-24.1,-52.1,-207.8,106.7*,0.4,25.6
O=S(=O)(O)c1ccc2c(c1)C(C(Cl)(Cl)Cl)OC(C(Cl)(Cl)Cl)O2 (centres undefined),-1.7,-2.8,0.9,-5.7,26.1,8.4
COc1ccc(OC)c2[nH]c(=O)c(CCNC(=O)c3ccc(S(=O)(=O)N(C)C)cc3)cc12,68.7*,6.8,20.6,14.6,-0.2,9.3
COc1ccc(CN2CCC(n3nccc3NC(=O)C3CC3)CC2)c(Cl)c1OC,5.6,12.0,4.6,20.0,-11.7,5.2
COc1cccc(NC(=O)C2(C)CCN2C(=O)CC2CCCC2)c1 (centres undefined),.,6.3,2.1,1.2,6.3,-13.0
Cc1cc(C)c(S(=O)(=O)/N=C2\C=C(NS(=O)(=O)c3ccccc3)C(=O)c3ccccc32)c(C)c1,-0.1,9.2,7.6,9.8,21.1,50.7*
Cc1cc(C(=O)CN2C(=O)c3ccccc3C2=O)c(C)n1Cc1cccs1,50.4*,16.0,32.5,12.1,-3.4,10.1
O=C(COC(=O)C1CC1)NC(=O)NCc1ccccc1,0.8,-6.1,5.8,4.9,-1.0,-6.2
CC[C@]12c3[nH]c4ccc(OC)cc4c3CCN1C(=O)C(CC(=O)NC/C=C(\C)CCC=C(C)C)C[C@@H]2C(=O)N1CCN(C(=O)C2CC2)CC1 (some centres undefined),8.4,19.9,3.9,8.8,3.1,14.5
Cc1nc2ccc(NC(=O)c3cccc(S(=O)(=O)N(C)c4ccccc4)c3)cc2s1,26.3,89.6*,21.9,38.6,14.2,-7.9
COC(=O)Cn1c(=O)c(C(=O)CCl)c(N)n(Cc2ccccc2)c1=O,-9.0,.,29.5,80.7*,5.4,27.6
COc1ccc(CNCCc2ccc(Cl)cc2)cc1OCc1ccccc1,-2.4,83.7,12.2,77.8*,-4.6,5.8
COc1ccccc1-n1cnc2cc(C(=O)NC3CCCC3)ccc21,2.7,-2.9,-31.8,-11.2,6.2,7.9
